# A selection: hits, their analogues and other compounds. The true share with any hit is near 3.4%.
# ADAM17 inh – ADAM17 inhibition, QFRET primary screen; AID 720648; inhibition, % at 6.95 µM; P78536; recombinant ADAM17, EDANS/DABCYL FRET peptide cleavage; 370,000 compounds, 0.83% hits;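 active = inhibition above the mean of compounds lying between control limits plus 3 SD, set per campaign, cut at about 8.5% in these data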;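 note: 0% = DMSO-only wells as the low control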
# PLC-gamma1 inh – blocks human PLC-gamma1 enzyme activity; P19174; purified PLC-gamma1, fluorogenic substrate, fluorescence; inhibition, % at 12.2 µM; 370,000 compounds, 0.84% hits; AID 720700; in the data active = inhibition above about 9.5%
# HGIII-sPLA2 inh – Inhibits HGIII-sPLA2 liposome hydrolysis, primary screen; inhibition, % at 12.2 µM; QFRET BODIPY PC-A2 liposome hydrolysis, fluorescence; AID 743126; 370,000 compounds, 0.56% hits; Q9NZ20;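 active = inhibition above mean plus 3 SD of compounds lying within the high and low control bounds, cut at about 19% in these data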;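 note: 0% = median of test compound wells and 100% = no enzyme DMSO wells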
# PLCb3 inh – blocks human PLC-beta3 enzyme activity; 370,000 compounds, 0.18% hits; AID 720704; Purified PLC-beta3, fluorogenic substrate, fluorescence; Q01970; inhibition, % at 12.2 µM; in the data active = inhibition above about 11%;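 note: 0% = median of compound wells on plate and 100% = full blocker control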
# ADAM10 inh – inhibitors of human ADAM10 | recombinant ADAM10, EDANS/DABCYL FRET peptide cleavage, 3 h | inhibition, % at 7 µM | 370,000 compounds, 0.62% hits;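 active = inhibition above a per-campaign cutoff equal to the mean of compounds falling between control-based bounds plus 3 SD, cut at about 20% in these data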;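 note: 0% = DMSO wells while the 100% control is not disclosed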
# KLK7 zymogen act – activates the human kallikrein-7 zymogen | P49862 | purified proKLK7, EDANS-DABCYL substrate fluorescence; 100% is mature enzyme control, 0% vehicle | activation, % at 7 µM | 370,000 compounds, 0.9% hits;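 active = activation above the mean of all tested compounds plus 3 SD, computed per campaign excluding outliers beyond control limits, cut at about 13% in these data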
# Target sequence (P49862 whole entry, looked up): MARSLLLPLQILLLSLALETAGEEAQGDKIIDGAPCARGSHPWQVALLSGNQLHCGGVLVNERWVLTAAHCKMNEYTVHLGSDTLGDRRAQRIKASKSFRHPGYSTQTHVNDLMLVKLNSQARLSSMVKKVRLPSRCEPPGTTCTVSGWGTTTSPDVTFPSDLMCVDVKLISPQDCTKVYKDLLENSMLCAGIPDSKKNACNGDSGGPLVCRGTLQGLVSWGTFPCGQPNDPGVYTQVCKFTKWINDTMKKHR
# ADAM10 counter – counter-screen for ADAM17 exosite inhibitors: inhibitors of human ADAM10 | shares compounds with ADAM17 inh | recombinant ADAM10, EDANS/DABCYL FRET peptide cleavage, 3 h | inhibition, % at 6.95 µM | 2,900 compounds, 47% hits;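 active = mean inhibition over the triplicate runs exceeds the activity threshold set in the earlier primary screen, cut at about 20% in these data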;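 note: 0% = DMSO wells and 100% = marimastat wells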
# ADAM17 confirm – human ADAM17 inhibition, confirmation | shares compounds with ADAM17 inh | recombinant ADAM17, EDANS/DABCYL QFRET peptide cleavage | inhibition, % at 6.95 µM | 2,900 compounds, 65% hits;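 active = mean inhibition across replicates above the hit cutoff set in the primary screen, cut at about 8.5% in these data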;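 note: 0% = DMSO wells and 100% = marimastat wells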
# An asterisk follows results filed as active; i = inactive; / = no result shown.
SMILES,ADAM17 inh,PLC-gamma1 inh,HGIII-sPLA2 inh,PLCb3 inh,ADAM10 inh,KLK7 zymogen act,ADAM10 counter,ADAM17 confirm
COc1ccc(CN2CCN(c3ncccn3)CC2)c(C)c1C,3,4,-1,-3,3,0,/,/
Clc1ccc(/C=N/N2CCCCC2)cc1,-5,5,17,2,-3,0,/,/
CCc1nc(SCC(=O)NNC(=O)C(C)C)c2ccccc2n1,0,2,6,1,2,-1,/,/
O=C(COCc1ccccc1)N1CC[C@H]2[C@H](CCCN2Cc2cc(F)cc(F)c2)C1,-1,-2,-2,0,-4,0,/,/
COC(=O)C1=C(C)N(Cc2cccc(C(F)(F)F)c2)C(=NCc2ccc(C(F)(F)F)cc2)NC1c1ccc(F)cc1 (configuration not stated),9.5*,5,5,2,4,1,22*,12*
O=C(OC12CCCN(C1)/C(=C/c1ccncc1)C2)c1ccc(F)cc1 (configuration not stated),1,-4,8,-8,2,0,/,/
Fc1ccc(N2CCN(/C=C/c3nnnn3-c3ccccc3)CC2)cc1,-3,0,2,-1,4,1,/,/
COC(=O)[C@]12CCCCC=C1N(Cc1cccc3ccccc13)C(=O)[C@H](CC(=O)NCc1cccc3ccccc13)C2,12*,6,-5,2,16,0,23*,12*
COC(=O)c1cccc(Nc2cc(C)n(-c3cccc(C(=O)OC)c3)c(=O)c2)c1,0,-1,1,-3,-8,0,/,/
C=CC[C@H]1c2ccccc2[C@H]2N3N=Cc4ccccc4[C@H]3[C@H](CCc3ccccc3)C(=O)N2N1C(=O)c1ccccc1,11*,0,10,1,15,-2,5,8
Fc1ccc(NCc2n[nH]c(=S)n2Cc2ccccc2)cc1,11*,6,16,4,16,0,11,9
O=C(Nc1ccc(C(F)(F)F)cc1)OC1CC2CC1[C@H]1CCCCN1C2 (some centres not stated),-1,-1,4,-1,-3,0,/,/
C=CCN1C(=O)[C@@H](CC(=O)NCCCCc2ccccc2)[C@]2(C(=O)OC)CCCCC=C12,2,-1,-9,-2,0,0,/,/
Cc1ccc(S(=O)(=O)N2C[C@H]3C(=O)C[C@@H](c4cccc(C)c4)N(S(=O)(=O)c4ccc(C)cc4)[C@H]3C[C@H]2c2ccccc2)cc1,8.9*,9,-6,5,4,-1,10,7
CCOC(=O)c1c(NC(=O)CSc2c[nH]c3ccccc23)sc2c1CCCC2,9.7*,1,-24,-3,9,-2,24*,17*
O=C(C1CC1)N1CCc2cc(Br)c(S(=O)(=O)NCCCN3CCCCC3)cc21,-2,2,1,-3,-1,0,/,/
Cc1ccc(S(=O)(=O)/N=C2/NC(=O)/C(=C\c3ccccc3)S2)cc1,2,-1,-71,-5,-2,0,/,/
COc1cc(-c2c(C(=O)c3ccccc3)[nH]c(N)c2C(=O)NCCc2c[nH]c3ccccc23)ccc1F,7,-7,-38,-8,16,-1,/,/
CC(C)CC1NC(=O)c2ccc(Cl)cc2-n2c1nc1cc(F)ccc1c2=O (configuration not stated),11*,6,7,7,9,1,21*,12*
CC(=O)Nc1ccc(NC(=S)Nc2ccc(F)cc2)cc1,-3,-4,5,0,-4,0,/,/
Cn1cc([N+](=O)[O-])c(C(=O)NCc2ccco2)n1,-4,1,-2,-3,6,-1,/,/
COc1ccc(CC(=O)Nc2ccc3c(c2)OC2(CCCC2)O3)c(OC)c1,11*,-2,-4,-4,-3,1,10,8
CC(=O)c1cccc(NC(=O)C(C)OC(=O)c2cc(C)oc2C)c1 (configuration not stated),6,-2,-5,-2,-3,1,/,/
Nc1ccc2nc(CCCCCCCCc3nc4ccc(N)cc4[nH]3)[nH]c2c1,13*,-2,12,-10,11,0,4,3
O=C(CSc1cccc(C(F)(F)F)c1)NC(=O)c1ccccc1,8.7*,2,-32,5,6,0,0,6
SMILES,ADAM17 inh,PLC-gamma1 inh,HGIII-sPLA2 inh,PLCb3 inh,ADAM10 inh,KLK7 zymogen act,ADAM10 counter,ADAM17 confirm
O=C(c1ccc(COCC(F)(F)F)o1)N1CCCCCC1,11*,2,1,7,9,1,-4,-2
O=C1CC(c2ccco2)CC(O)=C1C=Nc1cc(Cl)ccc1Cl (configuration not stated),2,-5,-8,-5,-3,1,/,/
Cc1ccc(-c2[nH]nc(N)c2N=Nc2ccccc2C)cc1,9.7*,8,-27,-2,15,0,25*,16*
Cc1ccc(S(=O)(=O)N(C)C[C@@H]2Oc3ccc(NS(=O)(=O)c4ccccc4)cc3CC(=O)N([C@@H](C)CO)C[C@H]2C)cc1,10*,8,-52,9,14,1,5,5
O=C(Nc1nc2ncccn2c1-c1ccccc1)C1CC1,-178,i,8,i,i,12,/,/
CCOC(=O)[C@]12CCCC=C1N(CCCOC)C(=O)[C@@H]2CC(=O)NCc1cccs1,-2,0,-1,2,-3,0,/,/
O=C(c1cccs1)N1N=C(c2ccc(O)cc2)CC1c1ccccc1 (configuration not stated),-17,-173,-25,-209,-63,-1,/,/
CCOc1ccc(NC(=O)CN(C)C(=O)c2cn(-c3ccc(C)cc3)nc2-c2cccc(OC)c2)cc1OCC,14*,3,-25,-3,9,0,34*,18*
COc1cc(CN2C[C@@H](CO)O[C@@H](n3cnc4c(N5CCN(c6ccccc6)CC5)ncnc43)C2)cc(OC)c1OC,9.1*,5,-4,0,5,0,0,3

# Screens: PubChem, The Scripps Research Institute Molecular Screening Center
